Inconclusive results are not listed. Where a call stands in place of a potency, no number is given. Unmarked numbers belong to inactive results. Active and inactive are the calls of the source. Calls follow the shape of the full dose curve.
Assay: Nuclear factor erythroid 2-related factor 2/antioxidant responsive element (Nrf2/ARE) small molecule agonists: luciferase reporter gene qHTS assay in human keratinocytes (AID 1919969); also: nearly all actives have a fitted effect of over 35% in size
Potency is read from the fitted curve at half-maximal effect.

Row | Structure (SMILES) | Potency | activity, positive = activation
1 | CC/C=C(\C)C=O | inactive | 
2 | C1COC(NC(C2CC2)C2CC2)=N1 | inactive | 
3 | Cc1ccc(S(=O)(=O)NC(=O)NN2CC3CCCC3C2)cc1 (configuration not stated) | inactive | 
4 | COc1cc2nc(Cl)nc(N)c2cc1OC | inactive | 
5 | O=C1OC(=O)c2cccc3cccc1c23 | 27.6 µM (active) | 
6 | CCN(CC)C(=O)Nc1ccc(OCC(O)CNC(C)(C)C)c(C(C)=O)c1 (configuration not stated) | inactive | 
7 | CC(=O)CCc1ccc(O)cc1 | inactive | 
8 | CCN(CC)CCOCCOC(=O)C1(c2ccccc2)CCCC1 | inactive | 
9 | COCCOC(=O)C1=C(C)NC(C)=C(C(=O)OC/C=C/c2ccccc2)C1c1cccc([N+](=O)[O-])c1 (configuration not stated) | inactive | 
10 | CC(NN)c1ccccc1 (configuration not stated) |  | -1.07% [at 19 µM]
11 | CN(C)CCC=C1c2ccccc2C=Cc2ccccc21 | inactive | 
12 | O=C(O)/C=C/c1ccc(/C=C/C(=O)O)cc1 | inactive | 

From PubChem BioAssay (Tox21)
